Hit rate of the full screen: of about 300,000 compounds, about 480 (0.16%) were called active.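 Rule for the calls: active = inhibition over 29.93%, a cutoff 3 SD above the screen mean, later confirmed by dose response; inconclusive = inhibition over 29.93% but no dose response follow-up; inactive = inhibition at most 29.93% or unconfirmed.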 The list is a sample of the results. Measured potencies and affinities stand elsewhere.
Test: inhibitors of PhoP regulon expression, primary screen, Salmonella Typhimurium, GFP reporter (AID 1863);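 note: 0% = low Mg2+ inducing control and 100% = high Mg2+ repressing control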
Conditions: S. Typhimurium PhoP-regulated promoter GFP reporter, 4 h; at 50 µM; stronger effect = higher value

inhibition, inactive:
OC1CCN(Cc2ccc(OCc3ccccc3)cc2)CC1 2.08%, O=S(=O)(c1ccc(Br)cc1)N1CCN=C1SCc1cccc(F)c1 -2.02%, Cc1c(C(=O)N(Cc2cccc(Br)c2)C2CCS(=O)(=O)C2)oc2ccc(F)cc12 (configuration not stated) 3.11%, O=C(ONC1=NCCCCC1)c1ccc(Cl)cc1 -13.6%, Cc1nn(C)c(=O)n1-c1ccccc1 0.59%, O=C(N/N=C\c1cc2c(cc1[N+](=O)[O-])OCO2)c1cccs1 -4.81%, O=C(N/N=C\c1ccc(Cl)s1)c1cccs1 -9.8%, O=C(N/N=C/c1ccccc1[N+](=O)[O-])c1cccs1 -1.95%, O=C(N/N=C/c1ccc(Br)s1)c1cccs1 0.89%, COc1ccccc1NC(=O)Nc1ccc(Cl)c(S(=O)(=O)Nc2ccccc2OC)c1 -18.5%, CCOc1ccc(CN(CC)C(=O)c2ccc3c(c2)[nH]c(=O)c(=O)n3CC)cc1OC 2.8%, COc1ccccc1CCNC(=O)C1(C)CC1(Cl)Cl (configuration not stated) -0.33%, O=C(CN1CCN(Cc2ccccc2)CC1)NCc1ccc(Cl)cc1 3.85%, CCOC(=O)C1CCCN(C(=O)c2ccccc2NC(C)=O)C1 (configuration not stated) 8.46%, OCCn1c(CSc2nnc(-c3ccco3)n2-c2ccccc2)nc2ccc(Cl)cc21 8.64%, COc1cccc(-c2nc(=S)c3c(n2CCCO)CCCC3)c1 6.79%, CSc1cccc(NC(=S)N(CCCN2CCCC2)Cc2cccs2)c1 2.61%, CN1\C(=C/C=C/C=C/C=[N+](C)C)C(C)(C)c2ccccc21 -18.9%, CN1/C(=C\C=O)C(C)(C)c2ccccc21 4.13%, O=C(c1ccccc1)c1ccccn1 3.01%, Cc1ccccc1-c1nnc(SCCOc2ccc3c(C)cc(=O)oc3c2)o1 0.64%, Cc1ccc(S(=O)(=O)CC(=O)c2ccc([N+](=O)[O-])cc2)cc1 -7.13%, CCn1cc(C(=O)NCc2ccccn2)c(=O)c2cc(F)c(N3CCN(C)CC3)cc21 17.4%, CCn1cc(C(=O)NN)c(=O)c2cc(F)c(N3CCOCC3)cc21 -6.58%, CCCCCOC(=O)NCC(O)c1ccccc1 (configuration not stated) 10.7%, N#CC1=C(N)N(c2ccccc2)C(c2cccc([N+](=O)[O-])c2)C1(C#N)C#N (configuration not stated) -7.85%, O=C(Cc1ccccc1)c1c[nH]c(C(=O)NCCCN2CCOCC2)c1 -3.4%

Reference: PubChem BioAssay AID1863 (Southern Research Specialized Biocontainment Screening …, 2009)
